Records with an inconclusive call do not appear. A call without a number means that no potency is given here. Calls of active or inactive are those of the source. Calls follow the shape of the dose curve; as a rule, active = well fitted inhibition curve with a large enough effect; inconclusive = small, poorly fitted or top-dose-only effect; inactive = no such curve, though single readings can be large or run the other way. Bridge positions count the residues as written; N and C are the ends. Square brackets hold non-standard residues; d marks the D form. Side chains are listed from the residue outwards. Peptide text beside a SMILES is read from it. * marks the point of attachment. Phg(4-OMe) = COc1ccc([C@H](N)C(=O)O)cc1; d(aIle) = CC[C@H](C)[C@@H](N)C(=O)O; d(aThr) = C[C@@H](O)[C@@H](N)C(=O)O; NMeF = CN[C@@H](Cc1ccccc1)C(=O)O; Isobutyryl = CC(C)C(=O)*
Potency is read from the fitted curve at half-maximal effect.

The test can be described thus: qHTS for Hypoxia signaling pathway (HIF-1) antagonists against the NCATS CANVASS Library (AID 1347374). Also: nearly all actives have a fitted effect of over 60% in size. The note with it: HRE-bla ME-180 cells, HIF-1 beta-lactamase reporter, CoCl2; series mostly up to 38.3 µM. The source says: Natural products and their derivatives continue to be wellsprings of nascent therapeutic potential. However, many laboratories have limited resources for biological evaluation, leaving their previously isolated or synthesized compounds largely or completely untested. To address this issue, the Canvass library of natural products was assembled (https://tripod.nih.gov/canvass), in collaboration with academic and industry researchers, for quantitative high-throughput screening (qHTS) across a diverse set of cell-based and biochemical assays. […] We collected pure natural products to circumvent deconvolution and structure elucidation due to time and resource limitations. The library was formatted into 1536-well plates and evaluated in 50 qHTS (in an 11-pnt concentration series) bioassays with broad scope of disease-relevant mechanisms. The resulting data set from 50 different assays was then systematically analyzed to identify overall trends and specific natural products with interesting biological activities. Reported herein are the results of each individual qHTS and their corresponding assay protocol. During hypoxic conditions, the cellular responses are regulated in large part through the activation of the heterodimeric transcription factor called hypoxia-inducible factor-1 (HIF-1). The assay used is a beta-lactamase reporter gene under control of the hypoxia responsive element (HRE) that has been stably integrated into ME-180 cells. This assay identifies inducers of the HIF-1-signaling pathway. The cytotoxicity of the compound library against HRE-bla ME-180 cell line was tested in parallel by measuring cell viability using CellTiter-Glo assay (Promega, Madison, WI) in the same assay wells. The compounds were also tested for auto fluorescence that may interfere with the biological target readout resulting in potential false positives and/or negatives. National Center for Advancing Translational Sciences (NCATS), Rockville, MD National Institute of Health (NIH), Bethesda, Maryland
HIF-1 antagonist assay protocol: 1. HRE-bla ME-180 cells were dispensed at 2,000 cells per well in 5 uL of assay medium containing 0.5% dialyzed FBS into black wall/clear-bottom 1536-well plates using a Multidrop Combi (Thermo Scientific, Waltham, MA) dispenser. 2. After the assay plates were incubated at 37C and 5% CO2 for 5 hrs, 23 nL of compounds dissolved in DMSO, positive controls or DMSO only was transferred to each well of the assay plate using a Pintool station (Kalypsys, San Diego, CA). 3. One microliter of 60 uM CoCl2 (which enhance the stability of HIF-1alpha) or 1 uL of assay medium was added to the wells using BioRAPTR dispenser. 4. The assay plates were then incubated at 37C and 5% CO2 for 17 hrs. 5. One microliter of CCF4 dye was added the assay plate and incubated at room temperature for 2 hours. 6. The fluorescence intensity was obtained using the EnVision (PerkinElmer, Shelton, CT) plate reader using a 405 nm excitation, and 460 and 530 nm emission filters. 7. To assess cell viability (and for data normalization), 4uL of CellTiter-Glo (Promega) was added to the assay plate using the BioRAPTR dispenser and incubated at room temperature for 30 min. 8. Luminescence signal was obtained using the ViewLux microplate reader (PerkinElmer) using a clear emission mirror, and a 15 sec exposure time, 1x binning settings.
A general note: In qHTS, concentration-response curves come from the screen itself.
With `C/C(=C\[C@H](C)C(=O)C[C@H](O)CC1CC(=O)NC(=O)C1)[C@@H]1OC(=O)CCCC/C=C/[C@@H](O)C[C@@H]1C`, the Potency was 4.2 µM (active). With `CN1CCc2cc3c(c4c2C1(C)C(=O)c1cc(O)ccc1-4)OCO3` (stereo not given), the Potency is 13.3 µM (active). The result for `COc1ccc(-c2oc3cc(OC)cc(OC)c3c(=O)c2O)cc1` reads 0.472 µM (active); that for `COc1cc([C@@H]2c3cc4c(cc3C[C@@]3(O[C@@H]5O[C@H](CO)[C@@H](O)[C@H](O)[C@H]5O)COC(=O)[C@H]23)OCO4)cc(OC)c1OC`, “inactive”; that for `CC(=O)Oc1cc2c(c(OC(C)=O)c1C1CCc3cc(Cl)c(Cl)n31)C(=O)n1c-2cc(Cl)c1Cl` (stereo not given), 3.34 µM (active). With `C=CC(C)(C)C(=O)[C@@H](C)[C@@H]1CC[C@@](C)(C=C)O1`, the Potency entry is “inactive”. The result for `C/C(=C\[C@@H](C)CC/C=C/CC/C=C/C(=O)O)[C@@H](O)[C@H](C)C(=O)CCCC1CC(=O)NC(=O)C1` reads “inactive”; that for `C/C=C1/CN2C3CC1C1C=CC(=O)N4c5ccccc5[C@@]3(C[C@@H]2C2=C[C@H]3C5CC6N(CC[C@@]67c6ccccc6N(C2=O)[C@@H]37)C/C5=C/C)[C@H]14` (stereo not given in full), 9.41 µM (active); that for `CC(C)=CCC[C@]1(C)[C@H]2CC(=O)[C@@]3(CO3)[C@@H]1C2`, “inactive”.

With `COc1cc2ccc(=O)oc2c(O)c1O[C@@H]1O[C@H](CO)[C@@H](O)[C@H](O)[C@H]1O`, the Potency result was “inactive”.

As for `COc1cc2oc3ccccc3c(=O)c2cc1OC`, the Potency entry is “inactive”.

Turning to `C[C@@]12C[C@@H](C[C@@H]3C(=O)O[C@@H](c4ccoc4)[C@H](OC(=O)c4ccccc4)[C@@H]31)OC2=O`, the Potency result is “inactive”.

With `CC(=O)O[C@H]1c2ccccc2-c2c3c(cc4c2[C@@H]1N(C(C)=O)CC4)OCO3`, the Potency entry is “inactive”. Consider `CC(=O)N[C@H](C)c1nc(/C=C/C=C/C(=O)CC2CC(=O)CC[C@]2(C)O)cs1` (stereo not given in full), for which the Potency entry was “inactive”. In the case of `COc1ccc2[nH]c3c(c2c1)CCN1C[C@H]2C[C@@H](OC(=O)c4cc(OC)c(OC)c(OC)c4)[C@H](OC)[C@@H](OC)[C@H]2C[C@H]31` it was “inactive”; in that of `CN1C(=O)C(=O)N2C(=C[C@]3(c4c[nH]c5ccccc45)c4ccccc4N[C@H]23)C1=O`, “inactive”; in that of `COC(=O)C1=C[C@]23C[C@@H](C)CC[C@@H]2[C@@]2(C)CC[C@@H](C(C)C)[C@@](O)(O3)[C@@H]12`, “inactive”. The result for `CO[C@@H](C[C@@H](C)[C@@H](O)/C=C/C=C/CNC(=O)C(C)(C)[C@H](O)\C(C)=C/C=C\C=C\Cc1cnco1)[C@]1(O)[C@@H](C)C(=O)N(C)[C@@]12COC2=O` reads “inactive”; that for `CC[C@H](O)CCCCC[C@@H]1NC(=O)[C@H]2CCCCN2C(=O)[C@H]([C@H](C)CC)NC(=O)[C@H](Cc2cn(OC)c3ccccc23)NC1=O`, “inactive”; that for `C=C(C)C(=O)O[C@H]1C[C@@]2(C)OC(=CC2=O)/C(C)=C\[C@H]2OC(=O)C(=C)[C@H]12`, 1.67 µM (active). Turning to `C[C@@]1(CCC(=O)Nc2c(O)ccc(C(=O)O)c2O)C(=O)C=C[C@]23C[C@H]4C[C@H](O[C@@]4(C)C2)C31` (stereo not given in full), the Potency result was “inactive”.

As for `C/C1=C/[C@@H](C)[C@H](O)[C@@H](O)/C=C/CC/C=C/C(=O)O[C@@H]1[C@H](C)C(=O)CCCC1CC(=O)NC(=O)C1`, the Potency entry was “inactive”. The result for `COc1cc2c(c(O)c1O)C(=O)c1c(coc1C)C2=O` reads 5.29 µM (active); that for `O[C@H]1c2ccccc2-c2c3c(cc4c2[C@@H]1NCC4)OCO3`, 18.8 µM (active); that for `C/C(=C\[C@H](C)C(=O)CCCC1CC(=O)NC(=O)C1)[C@@H]1OC(=O)/C=C/CC/C=C/[C@H](O)[C@@H](O)[C@@H]1C`, 0.374 µM (active). Take `COc1cc2c(cc1OC)[C@@H](c1ccc3c(c1)OCO3)C(C)[C@@H](C)C2=O` (stereo not given in full): the Potency entry was “inactive”. In the case of `CC(C)[C@]12CC[C@@]3(C)[C@H](C)CC[C@H](O)[C@@]3(CC1)c1cc3c(cc12)[nH]c1ccccc13` it was “inactive”; in that of `C=C1CCC2C(C)(C(=O)O)CCC(CC/C(C)=C/C(=O)NC(CCC(N)=O)C(=O)O)[C@@]2(C)C1` (stereo not given in full), “inactive”; in that of `Cc1cc(C)c(O)c(C(=O)CC2CC(=O)NC(=O)C2)c1`, 7.47 µM (active). Consider `C=CC(CCCCC)C1C(=O)NC(=O)C1C(=O)C1C2C(C)CC(C(=O)O)CC2CC1(O)C(=O)/C=C/C` (stereo not given), for which the Potency was 8.38 µM (active). In the case of `CC[C@H](C)[C@H]1NC(=O)[C@@H](NC(=O)C(C)C)[C@@H](C)OC(=O)[C@H](COC(=O)CNC(C)=O)NC(=O)[C@@H]([C@@H](C)O)NC(=O)[C@H](Cc2ccccc2)N(C)C(=O)[C@H](c2ccc(OC)cc2)NC1=O` (Isobutyryl-T[d(aIle)][Phg(4-OMe)][NMeF][d(aThr)]S([Gly-Ac]); ester 1-C) it was “inactive”; in that of `C/C=C1/C2=CCCN3C(=O)O[C@H]([C@H]1O)[C@H]23`, “inactive”.

As to `O=C1CC(c2ccc(O)cc2)Oc2ccccc21` (stereo not given), the Potency result is “inactive”.

As to `COC(=O)[C@@]1(C)CCC[C@]2(C)c3cc(OC)ccc3CC[C@@H]12`, the Potency entry was “inactive”. In the case of `O=Cc1ccc2n1C[C@]1(OC2)O[C@H](CO)[C@@H](O)[C@@H]1O`, the Potency result was “inactive”.

Take `C=C1CC[C@@H](O[C@H]2C[C@@](O)([C@H](C)NC(=O)c3[nH]c(C)c(Cl)c3Cl)[C@H](O)[C@@H](C)O2)[C@@H]2C=C[C@H](C)C(/C(O)=C3/C(=O)[C@H](C(C)C)N([C@@H]4O[C@H](C)[C@H](OC(N)=O)[C@H](OC(C)=O)[C@@H]4OC)C3=O)[C@@H]12` (stereo not given in full): the Potency is 16.7 µM (active). The result for `C/C(=C\[C@H](C)C(=O)/C=C/CC1CC(=O)NC(=O)C1)[C@@H]1OC(=O)/C=C/CC/C=C/C[C@@H](O)[C@@H]1C` reads 1.33 µM (active); that for `C/C=C/[C@H]1[C@H]2C(=O)c3c(O)c(C)c(O)c(C)c3[C@]1(C(=O)O)C(=O)C=C2C`, “inactive”; that for `CC(C)=CCCC(C)(O)[C@H]1CC=C(C)C(O)C1` (stereo not given in full), “inactive”. Consider `CC(CCC[C@]1(C)C(=O)C=C[C@@]23C[C@]4(C)O[C@@H](C[C@@H]4[C@H]2O)C31)C(=O)O` (stereo not given in full), for which the Potency result was “inactive”.

(Values after PubChem BioAssay (NCATS).)
